Assay results from PubChem BioAssay (EPA / NIEHS).
Records with an inconclusive call do not appear. Activity calls are given as the source filed them. Rule for the calls, unless noted: active = hit-call score of the fitted dose curve at least 0.9, where 1 is the maximum; inconclusive = response in the unintended direction; inactive = score below 0.9.

How the values were obtained:
[1] = molecular target: Cellular tumor antigen p53 (Homo sapiens) (UniProt P04637); assay: TOX21_p53_BLA_p2_ratio: Tox21 HCT-116 p53 Agonism Beta-lactamase Assay, Ratio, Phase 2 (AID 2283592)
Cellular tumor antigen p53 (Homo sapiens), sequence (P04637 whole entry, looked up): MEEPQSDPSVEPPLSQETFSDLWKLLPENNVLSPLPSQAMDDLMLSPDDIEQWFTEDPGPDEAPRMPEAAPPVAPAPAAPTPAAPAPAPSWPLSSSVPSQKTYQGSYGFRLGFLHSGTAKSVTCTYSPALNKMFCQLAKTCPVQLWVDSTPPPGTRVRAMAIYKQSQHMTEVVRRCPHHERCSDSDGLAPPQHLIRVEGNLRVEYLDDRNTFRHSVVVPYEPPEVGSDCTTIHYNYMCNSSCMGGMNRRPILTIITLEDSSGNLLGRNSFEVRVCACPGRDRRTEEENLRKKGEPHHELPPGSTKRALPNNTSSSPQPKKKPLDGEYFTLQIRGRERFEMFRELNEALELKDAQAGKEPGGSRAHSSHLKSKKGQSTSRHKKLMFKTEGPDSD
Summary of the method: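 Cleaved-to-uncleaved substrate ratio (460 vs 530 nm) measured in HCT116 cells with an inducible beta-lactamase reporter linked to p53 activity. Compounds incubated 16 h at 37C before 2 h room-temperature CCF4-AM loading.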

[2] = molecular target: Cellular tumor antigen p53 (Homo sapiens) (UniProt P04637); assay: TOX21_p53_BLA_p3_ratio: Tox21 HCT-116 p53 Agonism Beta-lactamase Assay, Ratio, Phase 3 (AID 2283596)
Summary of the method: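 Cells were seeded at 4000/well, rested 5 h at 37C, then dosed with DMSO compound solutions (217-fold dilution) for 16 h. CCF4-AM substrate was loaded for 2 h at room temperature, and the 460/530 nm emission ratio was fitted for gain of signal versus DMSO.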

[3] = molecular target: Cellular tumor antigen p53 (Homo sapiens) (UniProt P04637); assay: TOX21_p53_BLA_p5_ratio: Tox21 HCT-116 p53 Agonism Beta-lactamase Assay, Ratio, Phase 5 (AID 2283599)
Summary of the method: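 HCT-116 p53-bla cells (4000/well) plated 5 h, dosed with compound (217-fold DMSO dilution) for 16 h at 37 C; CCF4-AM substrate 2 h at room temperature. Activity is the 460/530 nm emission ratio (405 nm excitation), fitted in gain-of-signal direction versus DMSO.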

[4] = molecular target: Cellular tumor antigen p53 (Homo sapiens) (UniProt P04637); assay: TOX21_p53_BLA_p4_ratio: Tox21 HCT-116 p53 Agonism Beta-lactamase Assay, Ratio, Phase 4 (AID 2283601)
Summary of the method: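 HCT-116 p53 beta-lactamase reporter cells (4000/well) preincubated 5 h, then compound (217-fold dilution of DMSO stock) for 16 h at 37C. CCF4-AM substrate added 2 h at room temperature; 460/530 nm emission ratio fitted upward versus DMSO.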

[5] = CCTE_Harrill_HTTr_Viability_MCF7: CCTE's 6-hour Cell Viability Assessment for the High-Throughput Transcriptomics (HTTr) Platform, in MCF-7 cells cultured in DMEM + 10% fetal bovine serum, Harrill Lab (AID 2284010; active = hit-call score of the fitted dose curve at least 0.9, where 1 is the maximum; inactive = score below 0.9)
Summary of the method: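 Propidium iodide exclusion, imaged by high-content analysis, gauged viability after a six-hour exposure across eight concentrations. Cells were MCF-7 grown in DMEM with 10% fetal bovine serum; fits run in both directions against DMSO.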

[6] = CCTE_Harrill_HTTr_CellCount_MCF7: CCTE's Cell Proliferation Assessment for the High-Throughput Transcriptomics (HTTr) Platform, Harrill Lab (AID 2284012);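 note: cells exposed to compound for six hours; intended direction is loss of nuclei count meaning fewer cells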
Summary of the method: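 Cell count from high-content imaging of Hoechst-labeled nuclei serves as viability/growth readout. Chemicals were applied to MCF-7 cells in eight concentrations for six hours, with fitting in both directions relative to DMSO.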

PGR (gene 5241) [7] = molecular target: PGR (gene 5241) (UniProt P06401); assay: TOX21_PR_BLA_Followup_Antagonist_ratio: Tox21 HEK293 Progesterone Receptor (PR) Antagonism Beta-lactamase Follow-Up Assay, Ratio (AID 2283934);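 note: PR-UAS-bla HEK293T cells stimulated with 1 nM R5020 agonist for 16 hr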
PGR (gene 5241), sequence (P06401 whole entry, looked up): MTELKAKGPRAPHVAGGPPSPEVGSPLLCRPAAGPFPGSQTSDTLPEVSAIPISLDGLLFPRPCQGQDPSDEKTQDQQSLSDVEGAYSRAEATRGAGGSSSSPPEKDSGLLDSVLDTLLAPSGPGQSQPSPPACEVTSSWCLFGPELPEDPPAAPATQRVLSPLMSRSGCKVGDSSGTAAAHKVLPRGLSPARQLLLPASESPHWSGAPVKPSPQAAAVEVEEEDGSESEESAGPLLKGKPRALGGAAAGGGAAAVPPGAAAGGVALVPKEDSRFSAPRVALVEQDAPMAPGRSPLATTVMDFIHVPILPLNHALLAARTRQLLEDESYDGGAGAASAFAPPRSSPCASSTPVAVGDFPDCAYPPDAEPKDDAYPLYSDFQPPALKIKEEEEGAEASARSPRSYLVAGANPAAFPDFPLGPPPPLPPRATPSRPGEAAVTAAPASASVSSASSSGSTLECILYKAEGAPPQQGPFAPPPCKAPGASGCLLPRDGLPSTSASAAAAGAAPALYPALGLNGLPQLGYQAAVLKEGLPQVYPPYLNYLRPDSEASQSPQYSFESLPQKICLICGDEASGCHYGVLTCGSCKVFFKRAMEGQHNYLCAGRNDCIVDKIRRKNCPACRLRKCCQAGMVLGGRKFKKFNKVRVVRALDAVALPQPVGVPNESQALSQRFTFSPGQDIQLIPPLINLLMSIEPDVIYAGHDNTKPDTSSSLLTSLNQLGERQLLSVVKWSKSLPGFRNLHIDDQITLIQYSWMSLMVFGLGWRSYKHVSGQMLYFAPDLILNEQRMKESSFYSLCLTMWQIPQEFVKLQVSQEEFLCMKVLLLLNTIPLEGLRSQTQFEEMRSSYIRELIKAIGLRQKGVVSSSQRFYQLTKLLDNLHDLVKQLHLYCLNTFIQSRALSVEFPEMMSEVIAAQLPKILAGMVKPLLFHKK
Summary of the method: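 Readout is the blue/green (ch2/ch1) substrate cleavage ratio after 2 hours at room temperature, following 16 hr co-treatment of PR-bla HEK293T cells with compound and 1nM promegestone. Multiplexed CellTiter-Glo viability flags cytotoxicity; DMSO baseline.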

[8] = TOX21_PR_BLA_Followup_Agonist_viability: Viability Assessment in the Tox21 HEK293 Progesterone Receptor (PR) Agonism Beta-lactamase Follow-Up Assay (AID 2283935);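 note: signal loss means lower viability so actives are cytotoxic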
Summary of the method: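 Run multiplexed with the beta-lactamase FRET read, this endpoint measures ATP by CellTiter-Glo luminescence (30 min, room temperature). PR-UAS-bla HEK293T cells received compound 6 hr after plating and were then incubated 16 hr at 37C in 2% stripped serum.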

PGR (gene 5241) [9] = molecular target: PGR (gene 5241) (UniProt P06401); assay: TOX21_PR_LUC_Followup_Antagonist: Tox21 HEK293 Progesterone Receptor (PR) Antagonism Luciferase Follow-Up Assay (AID 2283938);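 note: curve fitted upward as signal gain over DMSO baseline despite antagonist label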
Summary of the method: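 A follow-up to the PR bla screen using HEK293-PR-A-luc cells, multiplexed with cell viability to flag cytotoxicity. Reporter luminescence after 16 h compound exposure was analysed relative to DMSO.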

[10] = TOX21_p53_BLA_p5_viability: Viability Assessment in the Tox21 HCT-116 p53 Agonism Beta-lactamase Assay, Phase 5 (AID 2283600)
Summary of the method: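 Viability is taken from cellular ATP content, measured by luciferase luminescence in the same wells after the beta-lactamase ratio read. Cells are seeded at 4000 per well and exposed to DMSO-dissolved compounds, diluted 217-fold, for 16 h.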

CCCN1CCC[C@H](c2cccc(O)c2)C1
outcome [1]: inactive
outcome [2]: inactive
outcome [3]: inactive
outcome [4]: inactive

COc1cccc([C@@]2(O)CCCC[C@@H]2CN(C)C)c1
outcome [1]: inactive
outcome [2]: inactive
outcome [4]: inactive
outcome [5]: inactive
outcome [6]: inactive

CCOc1cc(OP(=S)(OC)OC)nc(CC)n1
outcome [1]: inactive
outcome [2]: inactive
outcome [4]: inactive

CCN
outcome [1]: inactive
outcome [2]: inactive
outcome [3]: inactive
outcome [4]: inactive

O=C(N[C@H]1N=C(c2ccccc2F)c2cccc3c2N(CC3)C1=O)c1cc2ccccc2[nH]1
outcome [1]: inactive
outcome [2]: inactive
outcome [3]: inactive
outcome [4]: inactive

c1csc(C2(N3CCCCC3)CCCCC2)c1
outcome [1]: inactive
outcome [2]: inactive
outcome [3]: inactive
outcome [4]: inactive

CCS(=O)(=O)C(C)(C)S(=O)(=O)CC
outcome [1]: inactive
outcome [2]: inactive
outcome [3]: inactive
outcome [4]: inactive

CC(NC(C)(C)C)C(=O)c1cccc(Cl)c1 (stereo unspecified)
outcome [1]: inactive
outcome [2]: inactive
outcome [3]: inactive
outcome [4]: inactive

C[C@]12C=CC(=O)C=C1CC[C@@H]1[C@@H]2CC[C@@]2(C)[C@H]1CC[C@]2(C)O
outcome [1]: inactive
outcome [2]: inactive
outcome [3]: inactive
outcome (PGR (gene 5241) [7]): inactive
outcome [8]: inactive
outcome (PGR (gene 5241) [9]): inactive

CC[C@@H](CO)NC(=O)[C@@H]1C=C2c3cccc4[nH]cc(c34)C[C@H]2N(C)C1
outcome [1]: inactive
outcome [2]: inactive
outcome [10]: inactive
outcome [4]: inactive

CC(C)=CCN1CC[C@@]2(C)c3cc(O)ccc3C[C@@H]1[C@@H]2C
AC50 [1]: 86.2 µM (active)
outcome [2]: inactive
outcome [10]: inactive
outcome [4]: inactive

CC(=O)OO
outcome [1]: inactive
outcome [2]: inactive
outcome [3]: inactive
outcome [4]: inactive

CCCCCCCCCBr
outcome [1]: inactive
outcome [2]: inactive
outcome [10]: inactive
outcome [4]: inactive

CCCN(CCC)CCc1c[nH]c2ccccc12
outcome [1]: inactive
outcome [2]: inactive
outcome [10]: inactive

CCCC[N+]1(C)CCCC1
outcome [1]: inactive
outcome [2]: inactive
outcome [3]: inactive
outcome [4]: inactive
